# The entries come from a sample that favours the strongest signals as a whole.
# Experiments:
# Assay in all cases: glycan array binding signal (z-score within array); higher = stronger binding
# Settings in all cases: glycan notation: IUPAC condensed, linker removed; mutation: R349A
# [1] = molecular target: Fuc(a1-2)Gal(b1-4)GlcNAc
# Outline: (§1)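 Arrays were curated from the Consortium for Functional Glycomics database, 3228 in total, and kept only where the protein sequence was available. Binding is expressed as a within-array Z-score. This score was averaged across arrays of the same protein sequence at different concentrations or buffers and across linkers, and negative values can be read as non-binding.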
# [2] = molecular target: Fuc(a1-2)Gal(b1-4)GlcNAc(b1-3)Gal(b1-4)GlcNAc
# Outline: as §1
# [3] = molecular target: Fuc(a1-2)[GalNAc(b1-3)]Gal
# Outline: as §1
# [4] = molecular target: Fuc(a1-3)[Gal(b1-4)]GlcNAc(b1-3)Gal(b1-3)[Fuc(a1-4)]GlcNAc
# Outline: as §1
# [5] = molecular target: Gal(b1-3)GalNAc
# Outline: as §1
# [6] = molecular target: Gal(b1-3)GalNAc(b1-4)[Neu5Ac(a2-3)]Gal(b1-4)Glc
# Outline: as §1
# [7] = molecular target: Gal(b1-3)[Fuc(a1-4)]GlcNAc(b1-3)Gal(b1-4)GlcNAc
# Outline: as §1
# [8] = molecular target: Gal(b1-4)GlcNAc(b1-3)[GlcNAc(b1-6)]Gal(b1-4)GlcNAc
# Outline: as §1
# [9] = molecular target: Gal3S(b1-4)Glc
# Outline: as §1
# [10] = molecular target: Gal3S6S(b1-4)GlcNAc
# Outline: as §1
# [11] = molecular target: Gal3S6S(b1-4)GlcNAc6S
# Outline: as §1
# [12] = molecular target: Gal6S(b1-4)Glc6S
# Outline: as §1
# [13] = molecular target: GlcNAc(b1-2)Man(a1-3)[GlcNAc(b1-2)Man(a1-6)]Man(b1-4)GlcNAc(b1-4)GlcNAc
# Outline: as §1
# [14] = molecular target: GlcNAc(b1-3)Gal
# Outline: as §1
# [15] = molecular target: GlcNAc(b1-4)GlcNAc(b1-4)GlcNAc
# Outline: as §1
# [16] = molecular target: GlcNAc(b1-4)GlcNAc(b1-4)GlcNAc(b1-4)GlcNAc(b1-4)GlcNAc
# Outline: as §1
# [17] = molecular target: GlcNAc(b1-4)[GlcNAc(b1-6)]GalNAc
# Outline: as §1
# [18] = molecular target: Man(a1-2)Man(a1-2)Man(a1-6)[Man(a1-3)]Man
# Outline: as §1
# [19] = molecular target: Man(a1-2)Man(a1-3)Man
# Outline: as §1
# [20] = molecular target: Man(a1-2)Man(a1-3)[Man(a1-2)Man(a1-6)]Man(a1-6)[Man(a1-2)Man(a1-2)Man(a1-3)]Man
# Outline: as §1
# [21] = molecular target: Man(a1-3)[Man(a1-6)]Man(a1-6)[Man(a1-2)Man(a1-3)]Man(b1-4)GlcNAc(b1-4)GlcNAc
# Outline: as §1
# [22] = molecular target: Neu5Ac(a2-3)Gal(b1-4)GlcNAc(b1-2)Man(a1-3)[GlcNAc(b1-2)Man(b1-4)GlcNAc(b1-2)Man(a1-6)]Man(b1-4)GlcNAc(b1-4)GlcNAc
# Outline: as §1
# [23] = molecular target: Neu5Ac(a2-3)Gal(b1-4)[Fuc(a1-3)]GlcNAc(b1-3)Gal(b1-4)[Fuc(a1-3)]GlcNAc(b1-3)Gal(b1-4)[Fuc(a1-3)]GlcNAc
# Outline: as §1
# [24] = molecular target: Neu5Ac(a2-6)GalNAc
# Outline: as §1
# [25] = molecular target: Neu5Ac(a2-8)Neu5Ac(a2-8)Neu5Ac(a2-3)[GalNAc(b1-4)]Gal(b1-4)Glc
# Outline: as §1
binder,measurement,setting,value
Surfactant Protein D (Human); Neck + Carbohydrate Recognition Domain (NCRD) (Homo sapiens) (protein) MLLFLLSALVLLTQPLGYLEAEMKTYSHRTMPSACTLVMCSSVESGLPGRDRDGREGPRGEKGDPGLPGAAGQAGMPGQAGPVGPKGDNGSVGEPGPKGDTGPSGPPGPPGVPGPAGREGALGKQGNIGPQGKPGPKGEAGPKGEVGAPGMQGSAGARGLAGPKGERGVPGERGVPGNTGAAGSAGAMGPQGSPGARGPPGLKGDKGIPGDKGAKGESGLPDVASLRQQVEALQGQVQHLQAAFSQYKKVELFPNGQSVGEKIFKTAQFVKPFTEAQLLCTQAGGQLASPRSAAENAALQQLVVAKNEAAFLSMTDSKTEGKFTYPTGESLVYSNWAPGEPNDDGGSEDCVEIFTNGKWNDRACGEKALVVCEF,glycan array binding signal (z-score),[1],-0.584
same,glycan array binding signal (z-score),[2],-0.301
same,glycan array binding signal (z-score),[3],-0.782
same,glycan array binding signal (z-score),[4],-0.667
same,glycan array binding signal (z-score),[5],-0.459
same,glycan array binding signal (z-score),[6],0.216
same,glycan array binding signal (z-score),[7],0.257
same,glycan array binding signal (z-score),[8],-0.419
same,glycan array binding signal (z-score),[9],0.892
same,glycan array binding signal (z-score),[10],2.25
same,glycan array binding signal (z-score),[11],3.32
same,glycan array binding signal (z-score),[12],3.96
same,glycan array binding signal (z-score),[13],-0.653
same,glycan array binding signal (z-score),[14],-0.71
same,glycan array binding signal (z-score),[15],3.19
same,glycan array binding signal (z-score),[16],0.258
same,glycan array binding signal (z-score),[17],-0.577
same,glycan array binding signal (z-score),[18],-0.532
same,glycan array binding signal (z-score),[19],0.578
same,glycan array binding signal (z-score),[20],4.48
same,glycan array binding signal (z-score),[21],7.39
same,glycan array binding signal (z-score),[22],0.008
same,glycan array binding signal (z-score),[23],-0.593
same,glycan array binding signal (z-score),[24],0.373
same,glycan array binding signal (z-score),[25],-0.579

# Source: the supplement of paper PMC8728848
